Source: the supplement of paper PMC10646978
± gives the standard deviation.

Key:
Conditions in all cases: modulator concentration 10 µM
[1] = test system: RAW-Dual (murine macrophage reporter line); experiment: NF-kB reporter (SEAP) activity fold change vs agonist alone; higher = enhanced NF-kB activity
In short: (§1)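 Overnight stimulation with a PRR agonist followed pre-incubation for 1 hour at 37 °C with compound at 10 μM final. This was done in RAW-Dual murine macrophage reporter cells seeded at 50 000 per well in 384-well plates. NF-κB (SEAP, QUANTI-Blue absorbance at 620 nm) and IRF (Lucia luciferase, QUANTI-Luc luminescence) were read from the supernatant. Each reporter's fold change relative to the mean agonist-only control on the same plate was averaged over replicate plates.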

[2] = test system: RAW-Dual (murine macrophage reporter line); experiment: IRF reporter (Lucia luciferase) activity fold change vs agonist alone; higher = enhanced IRF activity
In short: as §1

[3] = test system: RAW-Dual (murine macrophage reporter line); experiment: viability score (confluency relative to resting cells, overnight) (fraction); higher = more viable, active = viable (0.7 or more)
In short: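 RAW-Dual macrophages in 384-well plates were treated overnight with compound at 10 μM final. IncuCyte imaging recorded confluency, and IncuCyte software built two confluency masks across every imaged well. The viability score expresses confluency relative to resting cells and was judged against a cutoff, which a compound met only if both masks exceeded 70% of resting cells.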

[4] = agonist: CpG ODN 1826 0.5 ug/mL

| SMILES | NF-kB reporter [1, 4] | NF-kB reporter ([1]; agonist: LPS 0.1 ug/mL) | NF-kB reporter ([1]; agonist: MPLA […]) | IRF reporter ([2]; agonist: 3'3'-cGAMP 10 ug/mL) | IRF reporter ([2]; agonist: LPS 0.1 ug/mL) | IRF reporter ([2]; agonist: MPLA […]) | viability score [3] |
| --- | --- | --- | --- | --- | --- | --- | --- |
| CNC(=O)c1cc(Oc2ccc(NC(=O)Nc3ccc(Cl)c(C(F)(F)F)c3)cc2)ccn1.Cc1ccc(S(=O)(=O)O)cc1 | 0.448 ± 0.038 | 0.8 ± 0.048 | 0.791 ± 0.072 | 0.246 ± 0.019 | 0.575 ± 0.047 | 0.513 ± 0.069 | 1.01 (active) |
| CN1C(=O)C(=NNC(=O)COc2cccc(Br)c2)c2ccccc21 | 0.895 ± 0.06 | 0.978 ± 0.082 | 0.896 ± 0.054 | 0.954 ± 0.033 | 1.48 ± 0.16 | 1.16 ± 0.12 | 1.01 (active) |
| COc1ccc(OC)c(Nc2nc(-c3c(C)nc4sccn34)cs2)c1 | 0.853 ± 0.073 | 0.961 ± 0.1 | 1.21 ± 0.13 | 0.925 ± 0.046 | 1.43 ± 0.094 | 1.75 ± 0.15 | 1.01 (active) |
| NC(=O)c1cccc2cn(-c3ccc([C@@H]4CCCNC4)cc3)nc12 | 0.187 ± 0.014 | 0.573 ± 0.051 | 0.85 ± 0.072 | 0.508 ± 0.051 | 0.559 ± 0.07 | 0.977 ± 0.088 | 0.887 (active) |
| CCOC(=O)C1=C(C)N(c2ccc(OC)cc2)C(=O)C1=Cc1ccc(C(C)C)cc1 | 0.903 ± 0.067 | 1.01 ± 0.083 | 0.804 ± 0.1 | 0.883 ± 0.03 | 1.36 ± 0.21 | 1.33 ± 0.12 | 0.997 (active) |
| COC(=O)C1=C(C)NC(C)=C(C(=O)OC)C1c1c(F)cccc1Cl | 0.828 ± 0.067 | 1.27 ± 0.072 | 1.42 ± 0.092 | 1.1 ± 0.04 | 1.17 ± 0.11 | 1.2 ± 0.23 | 0.979 (active) |
| CNCc1cc(-c2ccccc2F)n(S(=O)(=O)c2cccnc2)c1.O=C(O)/C=C/C(=O)O | 0.612 ± 0.05 | 1.04 ± 0.076 | 0.98 ± 0.021 | 0.931 ± 0.054 | 0.97 ± 0.056 | 0.855 ± 0.089 | 0.999 (active) |
| COc1cccc2c1C(=O)c1c(O)c3c(c(O)c1C2=O)C[C@@](O)(C(=O)CO)C[C@@H]3O[C@@H]1C[C@H](N)[C@@H](O)[C@H](C)O1 [Prestw-1752] | 0.219 ± 0.025 | 0.0896 ± 0.013 | 0.169 ± 0.016 | 0.264 ± 0.011 | 0.185 ± 0.05 | 0.33 ± 0.053 | 0.458 (inactive) |
| COc1ccc([C@@H]2Sc3ccccc3N(CCN(C)C)C(=O)[C@@H]2OC(C)=O)cc1.Cl | 0.958 ± 0.074 | 1.02 ± 0.053 | 1.21 ± 0.064 | 0.969 ± 0.15 | 0.997 ± 0.11 | 1.05 ± 0.1 | 0.985 (active) |
| Cc1cc(OCC(=O)NCCn2nc(C3CC3)ccc2=O)cc(C)c1Cl | 0.861 ± 0.2 | 1 ± 0.055 | 1.01 ± 0.064 | 0.956 ± 0.039 | 0.823 ± 0.14 | 1.01 ± 0.26 | 0.778 (active) |
| CCNC(=O)c1ccc(CN2CCc3ccccc3C2)cc1 | 1.12 ± 0.09 | 1.13 ± 0.074 | 0.958 ± 0.059 | 0.905 ± 0.039 | 1.37 ± 0.29 | 1.04 ± 0.075 | 1.01 (active) |
| N[C@H]1CONC1=O | 1.08 ± 0.13 | 1.06 ± 0.057 | 1.03 ± 0.074 | 1.02 ± 0.1 | 0.957 ± 0.039 | 0.949 ± 0.1 | 1.01 (active) |
| CCSc1nc(-c2cccs2)cc(C(F)(F)F)c1C#N | 0.77 ± 0.078 | 1.05 ± 0.069 | 1.66 ± 0.063 | 0.904 ± 0.13 | 1.18 ± 0.12 | 1.9 ± 0.25 | 0.999 (active) |
| Nc1nc(Cl)nc2c1ncn2[C@@H]1O[C@H](CO)[C@@H](O)[C@@H]1F | 2.13 ± 0.16 | 1.41 ± 0.13 | 1.4 ± 0.087 | 1.08 ± 0.26 | 1.01 ± 0.045 | 0.918 ± 0.15 | 0.482 (inactive) |
| O=c1[nH]c(=O)n([C@H]2C[C@H](O)[C@@H](CO)O2)cc1I | 1.11 ± 0.15 | 0.928 ± 0.058 | 0.992 ± 0.044 | 1.04 ± 0.068 | 0.992 ± 0.069 | 0.967 ± 0.15 | 0.998 (active) |
| CCN(C=Nc1sc2c(c1C#N)CC(C)(C)NC2(C)C)CC | 0.759 ± 0.059 | 0.93 ± 0.054 | 0.901 ± 0.093 | 0.969 ± 0.044 | 1.24 ± 0.071 | 1.29 ± 0.22 | 0.992 (active) |
| NC(=O)c1cn(Cc2c(F)cccc2F)nn1 | 1.01 ± 0.075 | 0.951 ± 0.12 | 1 ± 0.049 | 1.17 ± 0.3 | 0.923 ± 0.08 | 0.906 ± 0.12 | 0.999 (active) |
| Cc1ccnc2c1NC(=O)c1cccnc1N2C1CC1 | 1.19 ± 0.26 | 1.2 ± 0.3 | 0.967 ± 0.067 | 0.88 ± 0.035 | 1.34 ± 0.36 | 1.29 ± 0.097 | 0.994 (active) |

| SMILES | NF-kB reporter [1, 4] | NF-kB reporter ([1]; agonist: LPS 0.1 ug/mL) | NF-kB reporter ([1]; agonist: MPLA […]) | IRF reporter ([2]; agonist: 3'3'-cGAMP 10 ug/mL) | IRF reporter ([2]; agonist: LPS 0.1 ug/mL) | IRF reporter ([2]; agonist: MPLA […]) | viability score [3] |
| --- | --- | --- | --- | --- | --- | --- | --- |
| CCCCn1c(CNC(=O)c2cccs2)nc2ccccc21 | 0.926 ± 0.077 | 0.98 ± 0.06 | 1.03 ± 0.061 | 1.03 ± 0.06 | 1.15 ± 0.093 | 0.921 ± 0.15 | 0.983 (active) |
| COc1ccc(Nc2nc(N3CCCCC3)c3cnn(C)c3n2)cc1 | 0.753 ± 0.043 | 1.23 ± 0.096 | 1.08 ± 0.048 | 0.388 ± 0.02 | 0.967 ± 0.097 | 1.23 ± 0.12 | 0.969 (active) |
| O=S(=O)(c1ccccc1)N1CCOCC1 | 0.956 ± 0.057 | 0.992 ± 0.061 | 0.935 ± 0.071 | 0.981 ± 0.033 | 1.33 ± 0.21 | 1.15 ± 0.15 | 1 (active) |
| CCC(=O)Nc1ccc(S(=O)(=O)N2CCCC(Cc3nc(C4CC4)no3)C2)c(C)c1 (stereo not given) | 0.885 ± 0.062 | 0.986 ± 0.1 | 1.01 ± 0.065 | 0.88 ± 0.048 | 1.21 ± 0.26 | 1.38 ± 0.51 | 0.961 (active) |
| CCOC(=O)c1c(C)n(-c2ccccc2)c2ccc(NS(=O)(=O)c3ccccc3)cc12 | 0.959 ± 0.16 | 0.95 ± 0.075 | 1.04 ± 0.087 | 0.932 ± 0.029 | 1.05 ± 0.13 | 1.21 ± 0.17 | 0.808 (active) |
| CC12CC3CC(C)(C1)CC(N)(C3)C2.Cl | 0.831 ± 0.1 | 0.892 ± 0.086 | 0.855 ± 0.074 | 1.24 ± 0.056 | 1.2 ± 0.099 | 1.14 ± 0.095 | 0.978 (active) |
| CCC(C)n1ncn(-c2ccc(N3CCN(c4ccc(OC[C@H]5CO[C@](Cn6cncn6)(c6ccc(Cl)cc6Cl)O5)cc4)CC3)cc2)c1=O (stereo not given in full) | 1.57 ± 0.47 | 1.04 ± 0.057 | 1.1 ± 0.089 | 0.921 ± 0.044 | 1.2 ± 0.14 | 1.32 ± 0.13 | 0.994 (active) |
| CCC(=O)Nc1ccc(N2CCOCC2)c(Cl)c1 | 1.11 ± 0.12 | 0.945 ± 0.087 | 1.03 ± 0.052 | 0.838 ± 0.095 | 0.982 ± 0.054 | 1.01 ± 0.11 | 0.996 (active) |
| O=C(NN=Cc1c(O)ccc2ccccc12)c1ccccc1I | 1.54 ± 0.47 | 1.11 ± 0.096 | 1.02 ± 0.099 | 0.847 ± 0.043 | 1.47 ± 0.15 | 1.55 ± 0.17 | 1 (active) |
| COc1ccc2[nH]c(S(=O)Cc3ncc(C)c(OC)c3C)nc2n1 (stereo not given) [Prestw-1351] | 0.872 ± 0.15 | 1.15 ± 0.16 | 0.994 ± 0.11 | 0.819 ± 0.029 | 1.11 ± 0.14 | 1.24 ± 0.13 | 0.974 (active) |
| OC(C(=NN=C(c1ccccc1)C(O)c1ccccc1)c1ccccc1)c1ccccc1 (stereo not given) | 0.662 ± 0.072 | 1.14 ± 0.072 | 1.03 ± 0.063 | 1.14 ± 0.038 | 1.48 ± 0.11 | 1.45 ± 0.19 | 0.974 (active) |
| CCOC(N)=O | 0.962 ± 0.13 | 1.09 ± 0.24 | 0.948 ± 0.068 | 0.927 ± 0.057 | 1.32 ± 0.28 | 1.02 ± 0.14 | 1.01 (active) |
| CCN1C(=O)C(=Cc2c[nH]c3ccccc23)SC1=S | 0.67 ± 0.075 | 0.994 ± 0.081 | 0.868 ± 0.033 | 0.813 ± 0.16 | 1.02 ± 0.084 | 1.36 ± 0.18 | 0.804 (active) |
| CCN(CC)CCN1C(=O)C(O)=C(C(=O)c2ccc(C)cc2)C1c1ccccc1 (stereo not given) | 0.996 ± 0.078 | 0.974 ± 0.064 | 0.893 ± 0.041 | 0.827 ± 0.059 | 0.999 ± 0.11 | 0.896 ± 0.2 | 0.996 (active) |
| CCCCNCCCCOc1ccc(C)cc1C(C)(C)C | 0.441 ± 0.12 | 0.167 ± 0.036 | 1.38 ± 0.048 | 0.0798 ± 0.034 | 0.201 ± 0.056 | 2.6 ± 0.65 | 0.0697 (inactive) |
| Cc1ccc(F)c(NC(=O)Nc2ccc(-c3cccc4[nH]nc(N)c34)cc2)c1 | 0.692 ± 0.1 | 0.758 ± 0.2 | 1.59 ± 0.16 | 0.102 ± 0.0067 | 1.04 ± 0.22 | 1.19 ± 0.38 | 0.829 (active) |
| O=[N+]([O-])c1ccc(N2CCOCC2)c(-c2nnn[nH]2)c1 | 0.98 ± 0.25 | 1.05 ± 0.11 | 0.918 ± 0.085 | 0.938 ± 0.045 | 1.11 ± 0.14 | 1.29 ± 0.17 | 0.996 (active) |
